Source: PubChem
In the library only some 7.8% were active in any assay of this set; here they are far more common.
Lassa entry inh: blocks Lassa virus binding to or entry into cells; Lassa virus pseudotype entry inhibition, cell reporter; Potency, µM (titrated, usually from 37.9 µM), inactives show top-dose activity change, negative = inhibition, usual class: inhibitors; 1.2% of 300,000 active; AID 540256; calls by dose curve; tested in HEK293 cells; also: potency is read from the fitted curve at half-maximal effect; nearly all actives have a fitted effect of over 50% in size
Marburg entry inh: blocks Marburg virus binding to or entry into cells | Potency, µM (highest dose often 37.8 µM), for inactives: top-dose activity change, negative = inhibition, usual class: inhibitors | 1.8% of 300,000 active | Marburg virus pseudotyped entry inhibition, cell reporter | AID 540276; calls by dose curve; tested in HEK293 cells; also: potency is read from the fitted curve at half-maximal effect
Vaccinia Venus: vaccinia inhibition (Venus reporter); Vaccinia virus Venus reporter expression, fluorescence; Potency, µM (top dose mostly 36.5 µM), without a hit: at the highest dose activity change, negative = inhibition, usual class: inhibitors; 0.46% of 330,000 active; AID 720580; calls by dose curve; tested in A549 cells; also: potency is read from the fitted curve at half-maximal effect; nearly all actives have a fitted effect of over 30% in size
HCMV inh: inhibitors of human cytomegalovirus | HFF cells, HCMV-luciferase reporter, 72 h; stronger effect = lower value | activity change, negative = inhibition, % at 57.5 µM | 4.5% of 410,000 active; in the data active = activity change below about -60%; inconclusive = no clear call, values can overlap the other calls; inactive = above about -39%
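Cell-based, HFFs, 1000 cells/well, 16 h 37C; cpds in DMSO + HCMV-luc, MOI 1 PFU/cell; 72 h 37C; OneGlo luminescence after 5 min RT; norm. to buffer vs Salinomycin 10uM.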
Vaccinia mCherry: inhibitors of vaccinia virus infection (mCherry reporter signal); Vaccinia virus mCherry reporter infection, fluorescence; Potency, µM (highest dose often 36.5 µM), for inactives: at the top dose activity change, negative = inhibition, most hits filed as inhibitors; 0.63% of 310,000 active; AID 720579; calls by dose curve; tested in A549 cells; also: potency is read from the fitted curve at half-maximal effect; nearly all actives have a fitted effect of over 35% in size
HCV inhibitor: inhibitors of hepatitis C virus infection; Huh7.5.1 HCVcc-Cre infection, luciferase reporter, 44 h; Potency, µM (series often up to 41.8 µM), without a hit: at the highest dose activity change, negative = inhibition, actives largely listed as inhibitors; 3.4% of 340,000 active; AID 651820; active = well fitted inhibition curve with a large enough effect; inconclusive = small, poorly fitted or top-dose-only effect, or another doubt; inactive = no such curve, though single readings can be large or run the other way; also: potency is read from the fitted curve at half-maximal effect
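Seed cells (1,000/well) for 4 h; treat with compound and infect with HCVcc-Cre, moi about 0.5. Incubate 44 h, then detect luciferase activity.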
* marks the source's active call; other numbers are inactive results; i = inactive; ? = inconclusive; . = no result shown; + = active, no number; ! = not confirmed by another sample; [ ] = remark or other dose. % is scaled to controls: 0 for no effect and ±100 for the full control effect.

SMILES | Lassa entry inh | Marburg entry inh | Vaccinia Venus | HCMV inh | Vaccinia mCherry | HCV inhibitor
COc1ccc2c(c1)CCc1cnc(-n3ncc(C(=O)N(C)CCc4ccccn4)c3C)nc1-2 | . | . | -30% | . | -10% | .
CC(=O)NC1=C(C#N)C(c2ccccc2)c2c(ccc3ccccc23)O1 (centres undefined) | ? | 10µM* | ? | 32 | ? | ?
Cc1ccc(S(=O)(=O)CCC(=O)Nc2ccc(Br)cc2C)cc1 | -4%[46.1 µM] | . | -15% | + | -15% | .
O=C(c1ccc(S(=O)(=O)Cc2ccccc2Cl)c([N+](=O)[O-])c1)N1CCOCC1 | ? | ? | ? | -69* | ? | -13%
O=S(=O)(c1ccc(F)cc1)c1snnc1-c1ccccc1 | ? | ? | -21% | -88* | ? | -22%
O=C(NC1CCCC1)c1ccc(CSc2nc3ccncc3n2Cc2cccc(F)c2)cc1 | -19%[46.1 µM] | -2%[46.1 µM] | ? | -2 | ? | .
COC(=O)C1=C(c2cc3ccccc3s2)C[C@@H]2CC[C@H]1N2C(=O)NC1CC1 | . | . | -30% | -63* | -7% | ?
S=C(NCc1ccncc1)Nc1ccc(Cl)cc1Cl | -10% | 12% | . | ? | . | -15%
Cc1ccc(C(c2nnnn2CC2CCCO2)N2CCN(c3cccc(C)c3C)CC2)cc1 (centres undefined) | ? | ? | ? | 32 | . | 11µM*!
CCCc1nc2ccccc2c(C(=O)OCC(=O)N2CCc3ccccc32)c1CC | ? | ? | -11% | 30 | i | 8.9µM*
CC(=O)Nc1cc(C(=O)N2CCCC(C)C2)cc2ncn(CCc3ccccn3)c12 (centres undefined) | . | . | -16% | . | i | .
COc1ccccc1C(=O)NNC(=S)NC(=O)c1cccs1 | . | . | . | -78* | . | .
CCc1ccccc1NC(=O)Nc1ccc2snnc2c1 | ? | 9%[46.1 µM] | -6% | -70* | -6% | .
OC(COC(c1ccccc1)c1ccccc1)CN1CCc2ccccc2C1 (centres undefined) | -38%[46.1 µM] | ? | -14% | 38 | -23% | ?
O=C(O)[C@@H]1C[C@H]1[C@@H](NP(=O)(c1ccccc1)c1ccccc1)c1ccccc1 | 14% | 3% | -17% | -99* | i | -1%[8.37 µM]
O=C(Nc1nnc(-c2ccc(F)cc2)o1)c1cccc([N+](=O)[O-])c1 | -25% | ? | ? | -98* | ? | 13µM*
COc1ccc(C(=O)NNC(=O)c2ccc3ccccc3n2)cc1 | ? | ? | ? | -88* | 11µM* | ?
CNc1ccc(/C=C2\C=Cc3ccccc32)cc1I | . | . | -20% | . | -30% | .
COC(=O)C1=C(c2cc3ccccc3s2)C[C@@H]2CC[C@H]1N2C(=O)NCc1ccc(C(F)(F)F)cc1 | . | . | ? | -6 | -16% | 11µM*
Cc1cc(C)n2nc(C(=O)N/N=C/c3c4ccccc4cc4ccccc34)nc2n1 | ? | ? | -8% | -76* | -26% | -23%
OCCN1CCN(c2cc(-c3ccccc3)c3ccccc3n2)CC1 | -6% | ? | -24% | -63* | -15% | ?
CCOc1ccc(NS(=O)(=O)c2cc(OC)ccc2OC)cc1 | -3% | -30% | -14% | 4 | -17% | -1%
COC(=O)c1sc2cccc(F)c2c1S(=O)(=O)Nc1ccc(N(C)C)cc1 | 29%[46.1 µM] | . | -6% | 14 | -6% | .
O=C(COC(=O)c1c[nH]c2ccccc12)Nc1ccccc1 | 8% | -14% | -11% | -7 | -17% | -20%
CCCCC(=O)N1CCc2cc(OC)c(OC)cc2C1COc1ccc(OC)cc1 (centres undefined) | -15%[46.1 µM] | . | -8% | -98* | 0% | .
SMILES | Lassa entry inh | Marburg entry inh | Vaccinia Venus | HCMV inh | Vaccinia mCherry | HCV inhibitor
COc1cccc2cc(C(=O)N3CCc4ccccc43)c(=O)oc12 | -3% | 3%[46.1 µM] | -7% | -71* | -15% | 21%
O=C(c1ccc(S(=O)(=O)c2ccccc2Cl)c([N+](=O)[O-])c1)N1CCN(Cc2ccccc2)CC1 | ? | ? | -16% | -85* | -6% | ?
COc1ccc(C(=O)N2CCc3c([nH]c4ccccc34)C2C(F)(F)F)cc1 (centres undefined) | . | . | . | -60* | . | ?
CCN(c1ccc(OC)cc1)S(=O)(=O)c1ccc(-c2cc(C)no2)s1 | . | . | . | -76* | . | -20%
CC(C)c1cccc(-c2ccc3c(c2)S(=O)(=O)c2cccc(C(=O)NCc4ccccc4)c2C3=O)c1 | . | . | ? | -4 | -15% | 7%
O=C(c1ccc2c(c1)OCO2)C1CCCN(Cc2ccc(OC(F)F)cc2)C1 (centres undefined) | . | . | . | -11 | . | 13µM*
CCOC(=O)c1cc2c(=O)n3ccccc3nc2n(CC2CCCO2)c1=NC(=O)c1ccc(F)cc1 (centres undefined) | 16%[46.1 µM] | -24%[46.1 µM] | -2% | -8 | 1% | .
COc1cccc(-c2ccc(O)c(CNC(c3ccccc3)c3ccc(Cl)cc3)c2)n1 (centres undefined) | . | . | -6% | . | -17% | .
COc1ccccc1CNC(=O)COC(=O)/C=C/c1ccc2ccccc2n1 | . | . | . | -62* | . | 11%
COc1ccc2ccccc2c1/C=N/NC(=O)c1sc(N)c(C#N)c1C | ? | -9% | -5% | -28 | -3% | ?
CC(C)C[C@H]1CNC(=O)C(=O)N1C[C@@H]1CCCN1C[C@H](Cc1ccc(O)cc1)N1C[C@H](Cc2ccccc2)N(CC2CCCCCC2)C(=O)C1=O | . | . | -17% | -4 | -11% | .
c1ccc(OCCN2CCNCC2)cc1 | -1%[46.1 µM] | 10%[46.1 µM] | 2% | 8 | -7% | -8%
COc1ccc(Cl)cc1NC(=O)c1ccc(CN2C(=O)CCn3nc(C)cc32)cc1 | ? | . | -17% | ? | -16% | .
CCCN(CCC)C(=O)c1cc2c(=O)[nH]c3ccc(C)cc3c2s1 | ? | -29% | . | 2 | . | 11µM*
COc1ccc2c(c1)[C@H]1[C@H](CO2)[C@H](c2ccccc2)[C@]2(C)C(=O)N(Cc3ccc(C)cc3)CC(=O)N12 | . | . | ? | . | -20% | 10µM*
CC(C)c1ccc2c(c1)C(N1CCNCC1)Cc1ccc(F)cc1S2 (centres undefined) | ? | ? | ? | -98* | 11µM* | ?
COc1ccccc1CNC(=S)NC1CCCCC1 | 8.9µM* | ? | -26% | -74* | -13% | -27%
Cc1cccc(C)c1NC(=O)COC(=O)C1Cc2ccccc2CN1C(=O)c1ccccc1 (centres undefined) | -17% | 15% | -5% | 21 | -17% | -1%
Cc1ccc(S(=O)(=O)N(C)C[C@@H]2Oc3ccc(NS(=O)(=O)c4ccccc4)cc3CC(=O)N([C@@H](C)CO)C[C@H]2C)cc1 | . | . | -8% | -15 | -11% | 0.56µM*
O=C(Nc1ccc(S(=O)(=O)N2CCCCCC2)cc1)c1ccc(Br)o1 | 9.2µM* | ? | . | ? | . | ?
CCc1nc(N)nc(N)c1-c1ccc(Cl)c([N+](=O)[O-])c1 | ? | ? | 0.28µM* | -99* | -15% | ?
